Bioassay records from PubChem.
Hits are enriched below; roughly 4.9% of the tested compounds scored in any of these assays.
OTUD3 inh: human OTUD3 deubiquitinase inhibition | Q5T2D3 | purified OTUD3, Ub-rhodamine fluorescence, 2 h | inhibition, % at 25 µM | 0.7% of 47,000 active
UCHL1 inh: human UCHL1 deubiquitinase inhibition. purified UCHL1, Ub-rhodamine cleavage fluorescence. inhibition, % at 20 µM. 0.2% of 47,000 active. AID 1645859
USP8 block: inhibitors of human USP8 deubiquitinase; purified USP8, Ub-rhodamine cleavage fluorescence, 30 min; 4.2% of 47,000 active; P40818; inhibition, % at 20 µM
USP10 block: blocks human USP10 ubiquitin-rhodamine cleavage | purified USP10, Ub-rhodamine fluorescence, 60 min | inhibition, % at 20 µM | 1.1% of 47,000 active | Q14694
USP7 block: blocks human USP7 ubiquitin-rhodamine cleavage; AID 1645854; inhibition, % at 20 µM; Q93009; purified USP7, Ub-rhodamine cleavage fluorescence; 0.3% of 47,000 active
Numbers without * were called inactive. Cut-off read from the data, not from the text of the source: active = inhibition above about 30%; inactive = the rest.

How did Cc1sc(NC(=O)Cn2nnc3ccccc3c2=O)nc1-c1ccc2c(c1)CCN2C(=O)C(C)C do in these assays?
OTUD3 inh: 2.2; UCHL1 inh: 1.6; USP8 block: 14.0; USP10 block: 12.6; USP7 block: 11.5

How did Cc1ccc(C(C(=O)NCc2ccc3c(c2)OCO3)N(C(=O)c2ccc3c(c2)OCCO3)C2CCCC2)cc1 (stereo not drawn) do in these assays?
OTUD3 inh: -34.3; UCHL1 inh: 0.8; USP8 block: 47.5*; USP10 block: -7.2; USP7 block: 9.3

How did Cc1cccnc1-n1c(C)c(C)c2c1ncn1nc(-c3ccccc3O)nc21 do in these assays?
OTUD3 inh: -81.9; UCHL1 inh: -30.7; USP8 block: -12.7; USP10 block: -11.8; USP7 block: -43.7

How did Cc1cccc(NC(=O)Nc2ccc(C)n(CC(=O)N3CCCCC3)c2=O)c1 do in these assays?
OTUD3 inh: -1.2; UCHL1 inh: 1.6; USP8 block: 4.7; USP10 block: -3.8; USP7 block: 1.2

How did CC(=O)N1CCN(c2nc3c(s2)c(C)nn3-c2ccccc2)CC1 do in these assays?
OTUD3 inh: -2.6; UCHL1 inh: -0.5; USP8 block: -1.5; USP10 block: 0.5; USP7 block: 0.9

What do the screens show for `Cc1ccc(Cl)cc1NC(=O)c1ccc(N(C)C)cc1`?
OTUD3 inh: -1.5; UCHL1 inh: 0.7; USP8 block: 0.1; USP10 block: 6.2; USP7 block: -0.1

Results for O=C(Cn1cnc2sc3c(c2c1=O)CCC3)NCCC1=CCCCC1 ?
OTUD3 inh: 8.1; UCHL1 inh: -1.0; USP8 block: 77.9*; USP10 block: 7.7; USP7 block: 10.6

How did Cn1cncc1-c1nnc([C@H]2CCN(Cc3ccccc3F)C2)o1 do in these assays?
OTUD3 inh: -3.4; UCHL1 inh: -0.6; USP8 block: -10.1; USP10 block: 0.9; USP7 block: -4.7

How did CCS(=O)(=O)N1Cc2ccccc2CC1C(=O)NCc1ccc2c(c1)OCO2 (stereo not drawn) do in these assays?
OTUD3 inh: 8.0; UCHL1 inh: 5.4; USP8 block: 38.7*; USP10 block: 7.9; USP7 block: 8.2

How did Cc1[nH]n2c(=O)c(Cl)c(-c3ccccc3)nc2c1-c1ccccc1 do in these assays?
OTUD3 inh: 22.1; UCHL1 inh: 3.9; USP8 block: -218.6; USP10 block: 33.2*; USP7 block: 13.5

How did COc1ccc(NC(=O)CN2CCC3(CCC2=O)NC(=O)c2ccccc2N3)cc1 (stereo not drawn) do in these assays?
OTUD3 inh: -3.1; UCHL1 inh: -4.1; USP8 block: 1.8; USP10 block: -4.0; USP7 block: -1.0

What do the screens show for `CC(C)n1cnc(-c2cc(C(=O)N3CCCN(C)CC3)c3ccccn23)c1`?
OTUD3 inh: -42.8; UCHL1 inh: -4.5; USP8 block: -229.4; USP10 block: -6.1; USP7 block: -5.7

Results for Cn1cc(NC(=O)Nc2cccc(C(F)(F)F)c2)c2ccccc2c1=O ?
OTUD3 inh: 88.4*; UCHL1 inh: 26.6; USP8 block: 97.2*; USP10 block: 68.0*; USP7 block: -33.7

Results for O=C(CCCC(=O)N(c1cccc(F)c1)C(C(=O)NC1CCCC1)c1ccc(Cl)cc1)Nc1ccccn1 (stereo not drawn) ?
OTUD3 inh: 6.4; UCHL1 inh: -1.3; USP8 block: -4.1; USP10 block: 1.8; USP7 block: 0.0

Results for Cc1cccc(Cn2c(C3CCCO3)nc3ccccc32)c1 (stereo not drawn) ?
OTUD3 inh: 0.5; UCHL1 inh: -8.2; USP8 block: -5.6; USP10 block: -4.4; USP7 block: -58.1

How did Nc1c(C(=O)NCC2CCCO2)nnn1-c1ccccc1Cl (stereo not drawn) do in these assays?
OTUD3 inh: 11.1; UCHL1 inh: 1.8; USP8 block: 32.1*; USP10 block: 2.0; USP7 block: 2.0

Results for CCc1nc(SCc2nc(N)nc(Nc3ccccc3)n2)n[nH]1 ?
OTUD3 inh: 0.5; UCHL1 inh: 2.4; USP8 block: 76.2*; USP10 block: 2.2; USP7 block: -1.7

What do the screens show for `Cc1c(N2CCN(C(=O)c3ccncc3)CC2)c(=O)n(C)c(=O)n1-c1ccccc1`?
OTUD3 inh: 4.9; UCHL1 inh: -3.2; USP8 block: -15.3; USP10 block: -1.4; USP7 block: 4.2

What do the screens show for `O=C(NCCN1CCC(Cc2ccccc2)CC1)C1CCN(c2nc3ccccc3[nH]2)CC1`?
OTUD3 inh: -9.3; UCHL1 inh: -0.9; USP8 block: -18.8; USP10 block: -3.0; USP7 block: -3.2

How did COc1cccc(C2CCNc3ccccc3N2)c1 (stereo not drawn) do in these assays?
OTUD3 inh: -22.3; UCHL1 inh: -4.4; USP8 block: 74.0*; USP10 block: -7.8; USP7 block: -18.6
